# Compound activity: PubChem, National Center for Advancing Translational Sciences (NCATS)
# Shown are actives, neighbours in structure and some others; about 12% of the full set was active somewhere.
# Pf growth 48h: inhibits P. falciparum growth in the first generation, 48 h | hit rate 5.9% among 310,000 | Potency, µM (titrated, usually from 28.7 µM), for inactives: at the top dose activity change, negative = inhibition, hits mostly inhibitors | AID 504832 | P. falciparum luciferase growth in erythrocytes, 48 h; also: % is scaled to controls: 0 for no effect and ±100 for the full control effect
#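 First compound was added to culture medium, then infected red cells at 0.1% parasitemia and 2% hematocrit (final). After incubation at 37 C under 5% CO2, luciferase detection reagent was dispensed and light output recorded.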
# SARS PLpro yeast: SARS-CoV PLP inhibition in yeast; S. cerevisiae expressing SARS-CoV PLpro, growth rescue; Potency, µM (top dose mostly 32.9 µM), for inactives: at the top dose activity, positive = growth rescue, hits mostly activators; hit rate 0.19% among 330,000; AID 485353; calls by dose curve; also: 0% is about no effect; nearly all actives have a fitted effect of over 55% in size
# Pf growth 96h: P. falciparum growth inhibition at 96 hour, primary screen for plastid delayed-death inhibitors | P. falciparum luciferase reporter growth, 96 h | Potency, µM (top dose mostly 28.7 µM), for inactives: at the highest dose activity change, negative = inhibition, actives largely listed as inhibitors | hit rate 6.9% among 320,000 | AID 504834; also: % is scaled to controls: 0 for no effect and ±100 for the full control effect
#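 Delayed-death screen, second-generation endpoint: infected erythrocytes, 2% hematocrit, 0.05% parasitemia final; 96 hours at 37 C, 5% CO2; luciferase detection reagent; luminescence decrease equals reduced growth.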
# Sm TGR inh: blocks Schistosoma mansoni thioredoxin glutathione reductase. Q962Y6. purified TGR, DTNB reduction, TNB absorbance 405 nm. Potency, µM (series often up to 114 µM), inactives show at the highest dose activity change, negative = inhibition, actives largely listed as inhibitors. hit rate 3% among 360,000. AID 485364; also: % is scaled to controls: 0 for no effect and ±100 for the full control effect; nearly all actives have a fitted effect of over 60% in size
#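 Kinetic colorimetric format: TGR-catalysed, NADPH-driven DTNB reduction monitored via TNB absorbance. Enzyme dispensed at 20 nM; compound exposure 15 min at room temperature before reaction start.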
# * marks the source's active call; other numbers are inactive results; ? = inconclusive; / = not tested or not shown; [ ] = dose if it differs, or a comment. Unless noted, calls follow the shape of the dose curve; as a rule, active = well fitted curve in the direction sought with a large enough effect; inconclusive = small, poorly fitted or top-dose-only effect, or another doubt; inactive = no such curve, though single readings can be large; an effect the other way counts as inactive or inconclusive. Potency is read from the fitted curve at half-maximal effect.
SMILES,Pf growth 48h,SARS PLpro yeast,Pf growth 96h,Sm TGR inh
Cc1ccc2c(c1)-c1c(ssc1=S)C(C)(C)N2C(=O)CSc1nncn1C,?,2%,5%,-30%
CC1Cc2cc(/C(O)=C3/C(=O)C(=O)N(CCN4CCOCC4)C3c3ccc([N+](=O)[O-])cc3)ccc2O1 (stereo unspecified),24%,-4%,9.3µM*,-18%
COc1cc(NC(=O)C2CCN(S(=O)(=O)c3cccc4nonc34)CC2)cc(OC)c1,?,2%,41%,-20%
CCN(CC(=O)Nc1ccccc1C(F)(F)F)C(=O)CN1C(=O)NC2(CCCC2)C1=O,-9%,0%,14%,-9%
O=C(Cn1c(=O)n(Cc2ccco2)c(=O)c2oc3ccccc3c21)Nc1ccc(F)c(Cl)c1,/,/,/,2%
CCCCn1c(N)c(N(CC(C)C)C(=O)c2ccc([N+](=O)[O-])o2)c(=O)[nH]c1=O,-27%,7%,?,-20%
COc1ccc(CNC(=S)Nc2cccc(F)c2)cc1,-25%,21%,0%,?
CC(=O)Nc1cccc(NC(=O)C(=O)NCC(c2ccco2)N2CCc3ccccc3C2)c1 (stereo unspecified),12µM*,3%,?,-19%
Cc1ccccc1N=C/C=C1\N(C)c2ccccc2C1(C)C,-6%,-7%,/,20%
Cc1ccc(CN(Cc2ccco2)C(=O)COc2ccccc2C)cc1,/,/,/,0%
COc1ccccc1CNC(=O)c1oc2c(c1C)-c1nn(Cc3ccc(Cl)cc3)cc1CC2,/,/,/,-1%
Cc1ccc(N(C)S(=O)(=O)c2cccc(C(=O)Nc3ccc(N4CCOCC4)cc3)c2)cc1,?,19%,10µM*,?
COc1ccc(NS(=O)(=O)c2cccc(C(=O)N/N=C/c3cn(-c4ccccc4)nc3-c3ccc(OC)cc3)c2)cc1,2.3µM*,0%,?,3%
COc1ccc(C)cc1NC(=O)CN1CCN(c2ccccc2F)CC1,13µM*,-9%,0%,6%
CC(C)CCNC(=O)c1cc2cc(S(=O)(=O)N3CCCCC3)ccc2n1C,/,/,/,4%
COc1cccc(CNc2ccccn2)c1O,16%,-6%,62%,28µM*
CC(=O)N1CCN(c2ccc(NC(=O)c3ccc(Cl)c([N+](=O)[O-])c3)cc2)CC1,0%,-1%,12%,0%
CC(=O)Nc1sc2c(c1C(c1ccncc1)N1CCOCC1)CCCC2 (stereo unspecified),4.7µM*,1%,8.3µM*,0%
CC(c1ccco1)N(C(=O)c1ccc(Cl)c([N+](=O)[O-])c1)c1ccccn1 (stereo unspecified),-15%,-2%,-9%,-28%
Cc1[nH]c(C)c(S(=O)(=O)N2CCN(c3ccc(Cl)cc3)CC2)c1C(=O)N1CCCC1,5%,11%,27%,-15%
Cc1sc2ncnc(N3CCC(C(=O)Nc4cc(S(C)(=O)=O)ccc4Cl)CC3)c2c1C,9.3µM*,2%,?,-1%
Cc1ccc(/C=C2\C(=O)Nc3ccccc32)o1,35%,-114%,90%,25µM*
CCCCc1cc(=O)oc2cc(C)c3c(C)coc3c12,/,/,/,9%
COc1cc(S(=O)(=O)N(Cc2ccccc2)CC2CCCO2)ccc1-n1cnnn1 (stereo unspecified),-9%,-1%,-2%,6%
COc1ccc(CCNC(=O)c2ccc3c(c2)CCN3S(=O)(=O)c2ccccc2)cc1OC,/,/,/,1%
SMILES,Pf growth 48h,SARS PLpro yeast,Pf growth 96h,Sm TGR inh
CCCCn1c(N)c(N(Cc2ccccc2OC)C(=O)c2cc(CC)c(C)s2)c(=O)[nH]c1=O,13µM*,2%,?,-8%
CN=C(Nc1ccc(C)c(C)c1)SC1CC(=O)N(c2ccc(OC)cc2)C1=O (stereo unspecified),12µM*,0%,47%,/
CSCCC(=O)NC1CCCN(CCc2ccccc2)C1 (stereo unspecified),1%,1%,?,-17%
O=C(Cc1ccc(Cl)cc1)Nc1ccc(NC(=O)c2ccccc2)cc1,5%,5%,5%,-5%
CN(C)S(=O)(=O)c1ccc(Cl)c(NC(=O)C2CCN(S(=O)(=O)c3cccs3)CC2)c1,?,0%,?,1%
C=CCSc1nnc(NC(=O)c2cn(CC)c3nc(C)ccc3c2=O)s1,-27%,-1%,?,50µM*
Cc1cc(C)c2cc(C#N)c(N3CCCN(C(=S)NCCCN(C)C)CC3)nc2c1,-45%,2%,10µM*,?
CCOC(=O)c1c(C)[nH]c(C(=O)OCC(=O)Nc2ccc(Cl)cn2)c1C,-6%,6%,-5%,10%
CCN1CCN(CCCNC(=O)c2ccc3c(c2)NC(=O)c2ccccc2S3)CC1,15µM*,-2%,8.3µM*,-31%
CCOc1ccc(CCNC(=O)c2ccc(CS(=O)(=O)Cc3ccccc3Cl)o2)cc1OCC,/,/,/,-26%
COc1ccc(N2CCN(c3oc(COc4ccc(Cl)cc4)nc3C#N)CC2)cc1,?,-11%,?,4%
O=[N+]([O-])c1ccc(/C=N/n2c(CO)nc3ccccc32)s1,4.7µM*,-10%,?,-8%
O=C(Nc1ccc(Cl)c(S(=O)(=O)N2CCOCC2)c1)C1CCCC1,/,7%,/,/
Oc1ccc(N2Cc3ccccc3C2)cc1,-3%,0%,30%,22µM*
Cc1cccc(CS(=O)(=O)Cc2ccc(C(=O)NCc3cccs3)o2)c1,-29%,-1%,?,35µM*
O=C(Nc1ccnn1C1CCN(Cc2cc3ccccc3[nH]2)CC1)C1CCOC1 (stereo unspecified),-14%,-1%,5.2µM*,-27%
CCN(CC)S(=O)(=O)c1cc(C(=O)Nc2cc(C)on2)ccc1Cl,?,6%,?,-10%
C=CCn1c(=O)c2ccccc2n2c(SCC(=O)NC)nnc12,12%,-2%,14%,1%
O=c1c(CN2CCN(Cc3ccccc3)CC2)coc2ccc(Cl)cc12,30%,-3%,42%,7.1µM*
CC1CN(CC(=O)NCc2ccc(F)cc2)CC(C)O1 (stereo unspecified),25%,1%,36%,0%
CC(=O)NC1C(=O)N(CCc2ccccc2)c2ccc(Br)cc21 (stereo unspecified),/,-7%,1.9µM*,14%
Cc1ccc2c(c1)[C@@H]1[C@H](CO2)[C@H](c2ccccc2)[C@@]2(C)C(=O)N[C@H](C)C(=O)N12,/,2%,/,/
COc1ccc(CCn2c(=S)[nH]c3ccc(N4CCOCC4)cc3c2=O)cc1OC,10µM*,0%,?,?
CCn1c(COc2ccc3c(c2)CCCC3)nnc1SCC(=O)Nc1ccc(C(=O)OC)cc1,-19%,9%,9.3µM*,-14%
COc1ccc(S(=O)(=O)N2CC(O)CC2C(=O)OCC(=O)Nc2ccc(Cl)cn2)cc1 (stereo unspecified),7%,-2%,1.5µM*,-17%
SMILES,Pf growth 48h,SARS PLpro yeast,Pf growth 96h,Sm TGR inh
N=C(N)c1ccc(OCCCCCOc2ccc(C(=N)N)cc2)cc1,0.26µM*,-31%,0.037µM*,5%
CC1(C)Cc2c(sc(NC(=O)COc3ccc(Cl)cc3Cl)c2C(N)=O)C(C)(C)N1,10µM*,0%,?,4%
Cc1ccccc1Cn1cc(NC(=O)c2cc3nc(-c4ccco4)cc(C(F)(F)F)n3n2)cn1,?,-1%,50%,-3%
COc1ccc2c(c1)CC(C(=O)NCCCN1CCN(c3cccc(Cl)c3)CC1)CO2 (stereo unspecified),/,/,/,2%
COc1cc2ncnc(NCc3cccc(F)c3F)c2cc1OC,/,-2%,?,4%
CCc1ccc(NCc2cc3cc4c(cc3n(CC(=O)Nc3cccc(OC)c3)c2=O)OCO4)cc1,/,/,/,-17%
CCC1CCCCN1S(=O)(=O)c1ccc(S(=O)(=O)N(Cc2cccs2)C2CC2)cc1 (stereo unspecified),8.3µM*,-1%,29%,6%
COc1ccc(Nc2nnc(-c3ccc(C)cc3)c3ccccc23)cc1C(=O)N1CCCCC1,6.6µM*,18%,1.2µM*,-2%
